# In the library only some 6.9% were active in any assay of this set; here they are far more common.
# SW480 rereplic = inducers of DNA re-replication in SW480 colon cancer cells; SW480 DNA re-replication, Hoechst DNA content imaging, 48 h; Potency, µM (series often up to 46.1 µM), for the others: at the highest dose re-replication activation, hits mostly activators; 1.8% of 340,000 active; AID 624297; also: potency is read from the fitted curve at half-maximal effect; % of control where 0% means no effect; nearly all actives have a fitted effect of over 55% in size
#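 DNA re-replication was detected as more nuclei of elevated Hoechst intensity after 48 hr exposure to compound (23 nL pinned per well of 250 cells).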
# Vif-APOBEC3G blk = inhibitors of Vif-APOBEC3G interaction | Q9HC16 | HeLa A3G-eYFP + Vif (tagged APOBEC3G with the HIV-1 protein that degrades it), YFP fluorescence, overnight | Potency, µM (top dose mostly 46.1 µM), for inactives: at the top dose activity, negative = active, hits mostly inhibitors | 0.076% of 410,000 active | AID 602310; also: potency is read from the fitted curve at half-maximal effect; % is scaled to controls: 0 for no effect and ±100 for the full control effect; nearly all actives have a fitted effect of over 60% in size
# Target sequence (Q9HC16 whole entry, looked up): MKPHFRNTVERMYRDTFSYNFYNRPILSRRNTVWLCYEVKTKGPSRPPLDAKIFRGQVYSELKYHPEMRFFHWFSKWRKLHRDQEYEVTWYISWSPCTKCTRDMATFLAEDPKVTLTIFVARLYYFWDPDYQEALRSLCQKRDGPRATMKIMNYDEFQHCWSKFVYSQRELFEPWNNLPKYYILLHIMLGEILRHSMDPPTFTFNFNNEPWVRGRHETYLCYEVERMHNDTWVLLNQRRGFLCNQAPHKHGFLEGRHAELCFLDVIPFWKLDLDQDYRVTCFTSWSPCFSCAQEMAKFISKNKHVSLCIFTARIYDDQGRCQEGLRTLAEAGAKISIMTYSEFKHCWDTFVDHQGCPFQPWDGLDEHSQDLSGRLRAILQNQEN
#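 Read-out is eYFP fluorescence (Ex 488/Em 500-530) from Vif-expressing HeLa A3G-eYFP cells; more signal means A3G escaped Vif-mediated degradation. Cells plated overnight, compound pinned in, incubated overnight at 37 deg C.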
# IL-1B inflam inh = inflammasome signaling inhibition, IL-1 beta readout; THP-1 LPS/ATP IL-1B secretion, AlphaLISA, 16 h; hits give low values; activity change, % at 57.5 µM; 4.7% of 360,000 active; AID 743279; in the data active = activity change below about -50%; inconclusive = mostly about -30% to -49%; also: % is scaled to controls: 0 for no effect and ±100 for the full control effect
#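 Secreted IL-1B measured by AlphaLISA bead assay after 16 h compound exposure of THP-1 cells; compounds (final up to 57.5 uM) added 1 h before LPS (250 ng/mL) and ATP (1.25 mM) stimulation; lower signal means less secretion.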
# Giardia killer = Giardia lamblia killing; 0.15% of 340,000 active; activity change, % at 7.66 µM, hits read low; Giardia lamblia trophozoite viability; AID 540267; in the data active = activity change below about -80%; inconclusive = between about -30% and that limit;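 also: parasites exposed to compound for two days anaerobically before the ATP read; % is scaled to controls: 0 for no effect and ±100 for the full control effect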
#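 Giardia trophozoites, 100 cells per well, were exposed to compounds for 48 hrs at 37 deg C under anaerobic conditions; viability was then read as ATP content by bioluminescence after 15-30 min at room temperature.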
# Vif-A3F inh = Vif-A3F binding inhibition. 0.2% of 390,000 active. Potency, µM (titrated, usually from 46.1 µM), for inactives: at the highest dose activity, negative = active. AID 602313. HeLa A3F-eYFP + Vif (tagged APOBEC3F with the HIV-1 protein that degrades it), YFP fluorescence increase; also: potency is read from the fitted curve at half-maximal effect; % of control where 0% means no effect; nearly all actives have a fitted effect of over 65% in size
#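 Fluorescence increase (Ex 488/Em 500-530) after overnight compound treatment at 37 deg C flags inhibition of Vif-driven A3F-eYFP loss in stable HeLa A3F-eYFP/Vif cells seeded overnight beforehand.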
# MCF10A rerep = DNA re-replication induction in MCF 10a cells | Potency, µM (series often up to 46.1 µM), for the others: at the highest dose activity, positive = re-replication, actives largely listed as activators | 2.9% of 350,000 active | AID 624296 | MCF 10A DNA re-replication, Hoechst nuclear intensity, 48 h; also: potency is read from the fitted curve at half-maximal effect; % of control where 0% means no effect; nearly all actives have a fitted effect of over 50% in size
# * marks the source's active call; other numbers are inactive results; ? = inconclusive; nt = not tested or not shown. Unless noted, calls follow the shape of the dose curve; as a rule, active = well fitted curve in the direction sought with a large enough effect; inconclusive = small, poorly fitted or top-dose-only effect, or another doubt; inactive = no such curve, though single readings can be large; an effect the other way counts as inactive or inconclusive.
SMILES,SW480 rereplic,Vif-APOBEC3G blk,IL-1B inflam inh,Giardia killer,Vif-A3F inh,MCF10A rerep
Cc1oc2cc3oc(=O)c(CCC(=O)NCCCn4ccnc4)c(C)c3cc2c1C,7.3%,0.1%,-51.6*,4.3,-1.7%,-13.1%
COC(=O)c1cc2oc3ccccc3c2n1CC(=O)Nc1cccc(SC)c1,nt,0.5%,nt,nt,0.5%,nt
CN1CCN(C(c2ccc(C(F)(F)F)cc2)c2ccc3cccnc3c2O)CC1 (stereo not given),?,-5.5%,-85.0*,8.9,-2.0%,?
COc1ccc[n+](CC(=O)c2ccc(F)cc2)c1,nt,-0.7%,nt,nt,nt,nt
COc1ccc(C(=O)NCCS(=O)(=O)NCc2ccc(F)cc2)cc1,3.66µM*,1.4%,-4.9,?,-6.8%,18.1%
CCOc1ccc(-c2nc3c(c(SCC(=O)N4CCCCC4)n2)Cc2cccc(OC)c2O3)cc1,nt,-9.4%,nt,nt,-1.2%,nt
Cn1c(=O)oc2cc(S(=O)(=O)NC(Cc3ccccc3)C(=O)Nc3ccc(F)cc3)ccc21 (stereo not given),nt,-4.2%,nt,nt,-20.1%,nt
COc1ccc(NC(=O)C2CCC(CNS(=O)(=O)c3cccc4nsnc34)CC2)cc1OC (stereo not given),nt,4.4%,nt,nt,-6.0%,nt
COc1ccc(CN2CC[C@H]3C=CC[C@@H](C(=O)Nc4ccc(Cl)cc4Cl)[C@H]3C2=O)cc1OC,nt,-7.3%,nt,nt,nt,nt
Cc1noc(C)c1CSc1nc2sc(C)c(C)c2c(=O)n1-c1ccccc1,1.2%,-0.9%,0.7,-8.0,-14.2%,22.8%
COc1ccccc1NC(=O)CN1C(=O)c2cccc3cccc1c23,nt,3.8%,nt,nt,1.7%,nt
CCOC(=O)C1=C(C)NC(=O)NC1c1ccc(NC(C)=O)cc1 (stereo not given),4.2%,-0.1%,-2.0,4.8,-12.5%,-0.2%
Oc1c(C(c2ccccn2)N2CCC(Cc3ccccc3)CC2)cc(Cl)c2cccnc12 (stereo not given),?,?,-106.1*,-19.4,?,15.8µM*
CCC(C)c1ccc(NC(=O)COc2c(F)c(F)c(C(F)(F)F)c(F)c2F)cc1 (stereo not given),13.4%,-10.8%,-77.0*,6.5,-25.1%,?
COc1ccccc1NC(=O)C1=C(C)Nc2nc(SCc3ccccc3Cl)nn2C1c1ccccn1 (stereo not given),nt,-1.4%,nt,nt,-6.5%,nt
COc1ccc(Cl)cc1NC(=S)NCCN1CCOCC1,?,4.5%,11.0,-17.7,9.6%,0.461µM*
CC1CCC(C(C)C)C(OC(=O)Cn2c(-c3ccc(Br)cc3)[n+](C)c3ccccc32)C1 (stereo not given),?,-11.0%,-101.0*,4.1,5.2%,?
CCc1nc2sc(C(C)=O)c(N)c2c2c1CCCC2,14.6µM*,1.0%,-2.3,13.8,2.4%,2.91µM*
Cc1onc(-c2ccccc2)c1C(=O)N/N=C/c1ccc([N+](=O)[O-])s1,?,-23.3%,-13.4,?,0.0%,?
N/C(=N\OC(=O)c1ccccc1Cl)c1ccncc1,3.3%,-8.3%,28.7,-6.2,-7.6%,-0.4%
Cc1cc(C)cc(Cn2ncc(Cl)c(Cl)c2=O)c1,3.66µM*,?,-119.7*,5.1,5.4%,3.66µM*
CC(=O)OCC(=O)C1(O)CCC2C3CC(C)C4=CC(=O)C=CC4(C)C3(F)C(O)CC21C (stereo not given),10.1%,-1.1%,nt,-7.3,-13.9%,3.4%
Cc1cccc(-c2nc(C#N)c(N3CCCCCC3)o2)c1,3.0%,0.9%,-56.8*,2.5,-3.7%,-1.4%
CCCCCCSc1ccc([C@H]2N[C@@](CC(C)C)(C(=O)OC)[C@H]3C(=O)N(C)C(=O)[C@@H]23)cc1OC,?,0.1%,-53.1*,6.6,0.6%,?
Cc1ccc(-c2ccc(/C=N\NC(=O)c3cc4c(ccc5ccccc54)o3)o2)cc1[N+](=O)[O-],12.5%,-0.6%,24.8,-1.2,4.1%,7.31µM*
SMILES,SW480 rereplic,Vif-APOBEC3G blk,IL-1B inflam inh,Giardia killer,Vif-A3F inh,MCF10A rerep
C=CCn1c(SCC(=O)NCc2ccco2)nnc1-c1cccc(N(C)C)c1,nt,1.6%,nt,nt,nt,nt
CCOc1ccc(S(=O)(=O)N(C)CCO)cc1-c1nc2c(C(C)(C)C)nn(C)c2c(=O)[nH]1,-7.9%,0.9%,-55.7*,3.0,-2.0%,0.8%
CN(C)C(=O)CSc1nnc(-c2cc(-c3cccs3)nc3ccccc23)o1,?,-10.6%,-60.3*,4.7,-5.2%,10.3µM*
CCCCCCCCNS(=O)(=O)CCNCc1ccccc1OC,-2.9%,-8.8%,-61.6*,17.9,7.0%,?
O=C1N(Cc2cccc(C(F)(F)F)c2)c2ccccc2S(=O)(=O)N1c1cccc(Cl)c1,nt,-5.2%,nt,nt,-10.5%,nt
CN(C)CCNS(=O)(=O)c1ccc(N2CCN(c3ccc(F)cc3)CC2)c([N+](=O)[O-])c1,?,1.5%,-73.5*,-15.8,-3.3%,?
Cc1ccc(C)c(N2CCN(C(=O)CN3CCSc4ccc(S(=O)(=O)N(C)C)cc43)CC2)c1,nt,-3.2%,nt,nt,-1.2%,nt
Cc1nnc(-c2ccc(Cl)cc2)nc1NCCN(C)C,2.6%,-0.7%,-10.8,-21.9,-4.7%,-8.7%
CC1(C)CC(=O)c2cc(-c3nc(-c4ccc(F)cc4)cs3)c(=O)[nH]c2C1,nt,-1.2%,nt,nt,-2.9%,nt
COc1ccc(-c2sc3ccc(OC)cc3c2-c2ccc(O)cc2)cc1,-0.2%,-9.6%,-63.0*,6.4,10.4%,?
O=C(Nc1cccnc1Cl)c1cnn2c1NC(=C1CC1)C=C2C(F)F,nt,3.5%,nt,nt,nt,nt
CCOc1ccc2[nH]c3c(NCC(C)C)ncnc3c2c1,-2.3%,0.1%,?,7.3,-0.8%,7.1%
Cc1c(NC(=O)/C(C#N)=C/c2ccc(-c3ccccc3Cl)o2)c(=O)n(-c2ccccc2)n1C,-3.8%,-7.2%,-73.0*,-10.2,-19.8%,9.1%
Cc1cccc(Cc2cnc(N3C(=N)SC(C)C3=O)s2)c1 (stereo not given),11.8%,-11.8%,-84.4*,-0.7,-4.9%,15.5%
COc1cccc(NC(=O)COc2ccccc2)c1,20.3%,0.9%,0.0,25.8,-9.2%,23.1µM*
O=C(NCCCN1CCCC1)c1ccc2c(c1)N(Cc1cccc(Cl)c1)C(=O)c1ccccc1S2=O (stereo not given),-6.8%,5.5%,-15.7,6.9,-5.3%,2.4%
CC(C)(C)C(=O)N1CCN(c2ncnc3scc(-c4ccccc4)c23)CC1,24.1%,-4.5%,-56.0*,17.8,0.4%,7.6%
CN(C)c1ccc(/C=C/c2ccnc3ccc(I)cc23)cc1,nt,8.91µM*,nt,nt,nt,nt
Fc1ccc(NC(=S)NCCc2ccccc2)c(F)c1F,-27.1%,?,-64.7*,17.7,-7.8%,-10.0%
CC(C)c1nnc(N2C(=O)c3oc4ccccc4c(=O)c3C2c2ccccc2F)s1 (stereo not given),nt,3.8%,nt,nt,0.3%,nt

# Screening data as filed in PubChem.
